Assay results as given in PubChem BioAssay AID1159580 (chemical genetic matrix, 2015).
The campaign covered roughly 5,500 compounds. About 2,000 (36%) were called active. Inconclusive results (about 18%) are left out. The list shows a part of the results. A number with no mark means an inactive call. No stated cut-off is given here; in the data, active means normalized growth mostly below about 0.91 (no sharp cut-off); inconclusive means no clear call, values can overlap the other calls; inactive means mostly above about 0.92.

Test: chemical genetic growth profiling, strain panel (AID 1159580);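 further: tested at 20 µM; growth read once vehicle control cultures reached saturation at 30 °C; 1 = growth at the plate median or of vehicle wells; lower values mean less growth of the strain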
Details: S. cerevisiae deletion strains, growth OD

Compound: CC1(C)C(C(Cl)Cl)C2(Cl)C(Cl)C(Cl)C1(Cl)C2(Cl)Cl (centres undefined)
- normalized growth (locus YAL013W, strain DEP1, hits give low values): 0.984
- normalized growth (locus YAL021C, strain ccr4, hits give low values): 1.07
- normalized growth (locus YAL026C, strain drs2, hits give low values): 0.996
- normalized growth (locus YAL030W, strain snc1, hits give low values): 0.984
- normalized growth (locus YBL061C, strain skt5, hits give low values): 0.983
- normalized growth (locus YBR009C, strain hhf1, hits give low values): 0.976
- normalized growth (locus YBR021W, strain FUR4, hits give low values): 0.996
- normalized growth (locus YBR023C, strain chs3, hits give low values): 0.978
- normalized growth (locus YBR171W, strain sec66, hits give low values): 0.978
- normalized growth (locus YBR229C, strain ROT2, hits give low values): 0.987
- normalized growth (locus YBR231C, strain swc5, hits give low values): 0.979
- normalized growth (locus YBR279W, strain paf1, hits give low values): 0.992
- normalized growth (locus YCL011C, strain gbp2, hits give low values): 0.993
- normalized growth (locus YCL016C, strain dcc1, hits give low values): 0.979
- normalized growth (locus YCL029C, strain bik1, hits give low values): 0.972
- normalized growth (locus YCL061C, strain MRC1, hits give low values): 0.981
- normalized growth (locus YCL069W, strain vba3, hits give low values): 0.993
- normalized growth (locus YCR088W, strain abp1, hits give low values): 0.989
- normalized growth (locus YDL005C, strain med2, hits give low values): 0.981
- normalized growth (locus YDL035C, strain GPR1, hits give low values): 0.972
- normalized growth (locus YDL040C, strain nat1, hits give low values): 0.984
- normalized growth (locus YDL074C, strain BRE1, hits give low values): 1.02
- normalized growth (locus YDL101C, strain DUN1, hits give low values): 0.991
- normalized growth (locus YDL134C, strain PPH21, hits give low values): 0.986
- normalized growth (locus YDL185W, strain tfp1, hits give low values): 0.989
- normalized growth (locus YDL192W, strain arf1, hits give low values): 0.978
- normalized growth (locus YDR001C, strain nth1, hits give low values): 0.992
- normalized growth (locus YDR069C, strain doa4, hits give low values): 0.967
- normalized growth (locus YDR101C, strain arx1, hits give low values): 0.99
- normalized growth (locus YDR137W, strain rgp1, hits give low values): 0.839 (active)
- normalized growth (locus YDR150W, strain NUM1, hits give low values): 0.999
- normalized growth (locus YDR159W, strain sac3, hits give low values): 0.892
- normalized growth (locus YDR162C, strain NBP2, hits give low values): 0.988
- normalized growth (locus YDR195W, strain ref2): 0.997
- normalized growth (locus YDR297W, strain sur2, hits give low values): 0.977
- normalized growth (locus YDR318W, strain mcm21, hits give low values): 0.971
- normalized growth (locus YDR334W, strain swr1, hits give low values): 0.997
- normalized growth (locus YDR335W, strain msn5, hits give low values): 0.993
- normalized growth (locus YDR388W, hits give low values): 0.959
- normalized growth (locus YDR392W, strain spt3, hits give low values): 0.836
- normalized growth (locus YDR502C, strain sam2, hits give low values): 0.974
- normalized growth (locus YEL003W, strain gim4, hits give low values): 0.984
- normalized growth (locus YEL037C, strain rad23, hits give low values): 0.995
- normalized growth (locus YEL061C, strain CIN8 (second series), hits give low values): 0.995
- normalized growth (locus YEL061C, strain CIN8, hits give low values): 0.994
- normalized growth (locus YER015W, strain faa2, hits give low values): 0.979
- normalized growth (locus YER016W, strain bim1, hits give low values): 0.984
- normalized growth (locus YER110C, hits give low values): 0.981
- normalized growth (locus YER111C, strain swi4, hits give low values): 1
- normalized growth (locus YER155C, strain BEM2 (second series), hits give low values): 0.965
- normalized growth (locus YER155C, strain BEM2, hits give low values): 0.983
- normalized growth (locus YER167W, strain BCK2, hits give low values): 0.968
- normalized growth (locus YFR010W, strain ubp6, hits give low values): 1
- normalized growth (locus YGL078C, strain dbp3, hits give low values): 0.975
- normalized growth (locus YGL086W, strain mad1, hits give low values): 0.981
- normalized growth (locus YGL167C, strain pmr1, hits give low values): 0.973
- normalized growth (locus YGL173C, strain kem1, hits give low values): 0.972
- normalized growth (locus YGL227W, strain vid30, hits give low values): 0.99
- normalized growth (locus YGL240W, strain doc1, hits give low values): 0.963
- normalized growth (locus YGL248W, strain PDE1, hits give low values): 0.991
- normalized growth (locus YGL253W, strain hxk2, hits give low values): 0.989
- normalized growth (locus YGR078C, strain PAC10, hits give low values): 0.989
- normalized growth (locus YGR135W, strain pre9, hits give low values): 0.971
- normalized growth (locus YGR229C, strain SMI1, hits give low values): 0.962
- normalized growth (locus YGR252W, strain gcn5, hits give low values): 0.962
- normalized growth (locus YHR013C, strain ard1, hits give low values): 0.798 (active)
- normalized growth (locus YHR027C, strain rpn1, hits give low values): 0.977
- normalized growth (locus YHR030C, strain SLT2, hits give low values): 0.965
- normalized growth (locus YHR079C, strain IRE1 (second series), hits give low values): 0.965
- normalized growth (locus YHR094C, strain hxt1, hits give low values): 0.974
- normalized growth (locus YHR129C, strain ARP1, hits give low values): 0.996
- normalized growth (locus YHR142W, strain chs7, hits give low values): 0.992
- normalized growth (locus YHR200W, strain rpn10, hits give low values): 0.977
- normalized growth (locus YIL066C, strain RNR3, hits give low values): 0.955
- normalized growth (locus YIL073C, strain SPO22, hits give low values): 0.883
- normalized growth (locus YIL125W, strain kgd1, hits give low values): 0.979
- normalized growth (locus YIR030C, strain dcg1, hits give low values): 0.972
- normalized growth (locus YJL092W, strain hpr5, hits give low values): 0.986
- normalized growth (locus YJL095W, strain BCK1 (second series), hits give low values): 0.983
- normalized growth (locus YJL095W, strain BCK1, hits give low values): 0.991
- normalized growth (locus YJL115W, strain asf1, hits give low values): 0.99
- normalized growth (locus YJL129C, strain trk1, hits give low values): 0.841 (active)
- normalized growth (locus YJL134W, strain LCB3, hits give low values): 0.986
- normalized growth (locus YJL154C, strain vps35, hits give low values): 0.993
- normalized growth (locus YJL164C, strain tpk1, hits give low values): 0.975
- normalized growth (locus YJL166W, strain qcr8, hits give low values): 0.904
- normalized growth (locus YJL168C, strain set2, hits give low values): 0.978
- normalized growth (locus YJL187C, strain SWE1 (second series), hits give low values): 0.983
- normalized growth (locus YJL187C, strain SWE1, hits give low values): 0.988
